{"source": "PubChem BioAssay AID588591", "about": "(National Center for Advancing Translational Sciences (NCATS), 2011)", "note": "The whole screen tested about 390,000 compounds, of which about 4,700 (1.2%) were called active. Not shown: some 4% with an inconclusive outcome. The sample holds actives, similar compounds and a random draw of the others, so the mix is not that of the screen. The call rests on the fitted dose curve; in most records, active means well fitted inhibition curve with a large enough effect; inconclusive means small, poorly fitted or top-dose-only effect, or another doubt; inactive means no such curve, though single readings can be large or run the other way. On the % scale 0 is the no-effect control and ±100 the full control effect; potency means the concentration at half of the fitted maximal effect.", "data": [{"molecular_target": "DNA polymerase eta (Homo sapiens) (UniProt Q9Y253)", "sequence (Q9Y253 whole entry, looked up)": "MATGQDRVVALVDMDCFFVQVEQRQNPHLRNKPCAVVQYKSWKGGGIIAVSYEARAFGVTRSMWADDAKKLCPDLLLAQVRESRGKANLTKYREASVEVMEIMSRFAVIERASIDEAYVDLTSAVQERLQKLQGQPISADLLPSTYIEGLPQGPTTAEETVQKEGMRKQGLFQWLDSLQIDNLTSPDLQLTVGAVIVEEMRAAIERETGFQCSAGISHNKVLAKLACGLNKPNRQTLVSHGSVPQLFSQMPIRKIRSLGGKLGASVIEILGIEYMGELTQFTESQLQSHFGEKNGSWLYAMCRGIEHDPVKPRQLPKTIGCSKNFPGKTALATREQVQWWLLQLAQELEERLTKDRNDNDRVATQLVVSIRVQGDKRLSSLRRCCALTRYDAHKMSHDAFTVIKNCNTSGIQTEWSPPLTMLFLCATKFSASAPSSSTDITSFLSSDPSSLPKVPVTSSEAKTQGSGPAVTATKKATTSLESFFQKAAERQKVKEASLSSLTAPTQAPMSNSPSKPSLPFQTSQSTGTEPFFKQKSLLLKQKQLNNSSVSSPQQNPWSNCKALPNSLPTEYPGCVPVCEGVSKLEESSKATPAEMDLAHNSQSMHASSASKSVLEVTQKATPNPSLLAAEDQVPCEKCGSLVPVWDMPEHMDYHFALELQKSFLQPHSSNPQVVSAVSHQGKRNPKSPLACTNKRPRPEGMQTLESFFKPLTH", "assay": "qHTS for Inhibitors of Polymerase Eta", "conditions": "recombinant Pol eta, fluorescent DNA replication assay; series mostly up to 114 µM; activity change, negative = inhibition: at the top concentration", "outline": "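Fluorescent replication assay: 50 nM final substrate added after a 15 min room-temperature compound preincubation with 10 nM enzyme. Signal taken at 0 min and again at 10 min.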", "values": [{"compound": "CCN1C(=O)c2ccccc2Sc2ccc(NC(=O)Cc3ccc(OC)cc3)cc21", "activity change, negative = inhibition": "-4.89% (inactive)"}, {"compound": "Cn1c(=O)sc2cc(NS(=O)(=O)c3ccc(C(C)(C)C)cc3)ccc21", "activity change, negative = inhibition": "-13.2% (inactive)"}, {"compound": "COc1ccc(S(=O)(=O)NCc2cccn2Cc2cccc(C)c2)cc1Cl", "activity change, negative = inhibition": "-14.1% (inactive)"}, {"compound": "CCNS(=O)(=O)c1cc(-c2nnc(Nc3cccc(C(F)(F)F)c3)c3ccccc23)ccc1C", "activity change, negative = inhibition": "-18.4% (inactive)"}, {"compound": "NS(=O)(=O)c1ccc2nc(NC(=O)COc3ccccc3)sc2c1", "activity change, negative = inhibition": "5.57% (inactive)"}, {"compound": "CCCC(=O)N1CCN(c2nc3c(OC)ccc(C)c3s2)CC1", "activity change, negative = inhibition": "-6.03% (inactive)"}, {"compound": "COc1ccc(Nc2ncc(C(=O)Nc3cc(C)ccc3OC)c3ccccc23)cc1", "activity change, negative = inhibition": "-16.5% (inactive)"}, {"compound": "CN(C)S(=O)(=O)c1cccc(-c2nn(-c3ccccc3)cc2/C=C2\\SC(=S)N(CC(=O)O)C2=O)c1", "Potency": "35.5 µM (active)"}, {"compound": "O=C1/C(=C\\c2cccnc2)CN(Cc2ccccc2)C/C1=C\\c1cccnc1", "Potency": "50.1 µM (active)"}, {"compound": "COc1ccc(Cl)cc1NC(=O)CCC(=O)c1ccc(C)cc1", "activity change, negative = inhibition": "-3.27% (inactive)"}, {"compound": "CCOc1ccccc1Nc1nnc(SCc2ccc(C(=O)OC)o2)s1", "activity change, negative = inhibition": "-21% (inactive)"}, {"compound": "Cc1ccc(CNC(=O)CCc2c(C)nc3c(c(C)nn3-c3ccccc3)c2C)cc1", "Potency": "inactive"}, {"compound": "CCC(=O)N1c2ccccc2CC1C(=O)N1CCN(c2ccccc2F)CC1", "note": "(stereo not drawn)", "activity change, negative = inhibition": "-10.7% (inactive)"}, {"compound": "CCOC(=O)C1=C(c2ccccc2)NC(=O)NC1c1cc(OC)c(OC)cc1OC", "note": "(stereo not drawn)", "activity change, negative = inhibition": "5.55% (inactive)"}, {"compound": "COc1ccc(CCNCc2c(C(=O)O)c(C)n(Cc3cccc(C)c3)c2C)cc1OC", "activity change, negative = inhibition": "-19.4% (inactive)"}, {"compound": "Cc1ccc(Cc2cncc(O)c2)cc1S(=O)(=O)O", "Potency": "25.1 µM (active)"}, {"compound": "COc1cccc(NC(=O)CSC2=Nc3ccccc3C3=NC(CC(=O)NC4CCCCC4)C(=O)N23)c1", "note": "(stereo not drawn)", "activity change, negative = inhibition": "-0.885% (inactive)"}, {"compound": "COc1cccc(-c2cc(C(=O)Nc3ccc(C)cc3)[nH]n2)c1", "activity change, negative = inhibition": "-20.5% (inactive)"}, {"compound": "COc1ccc(OCC(=O)Nc2nnc(-c3ccco3)s2)cc1", "Potency": "56.2 µM (active)"}, {"compound": "Cc1ccc2c(c1)c1c(c(=O)n(-c3ccccc3)c(=O)n1CC(=O)c1ccc(Cl)cc1)n2C", "activity change, negative = inhibition": "-10.5% (inactive)"}, {"compound": "CCOC(=O)C1C(=O)C=C(c2ccc(OC)cc2)CC1c1ccco1", "note": "(stereo not drawn)", "activity change, negative = inhibition": "-5.95% (inactive)"}, {"compound": "CC1CCN(C(=O)CSc2nnc(-c3ccco3)n2N)CC1", "activity change, negative = inhibition": "-18.2% (inactive)"}, {"compound": "CCOC(=O)C1=C(C)OC(N)=C(C#N)C1c1cncc(-c2ccc(F)cc2)c1", "note": "(stereo not drawn)", "activity change, negative = inhibition": "-10.5% (inactive)"}, {"compound": "CCc1ccc2ncc3c(-c4ccc(C)cc4)nn(CC(=O)NCc4ccccc4)c3c2c1", "activity change, negative = inhibition": "-0.631% (inactive)"}, {"compound": "Cc1cc(C)cc(NC(=O)CSc2oc(-c3ccccc3)nc2S(=O)(=O)c2ccc(Cl)cc2)c1", "activity change, negative = inhibition": "-12.3% (inactive)"}, {"compound": "Cn1c(N)c(C(=O)COC(=O)c2ccccc2NCc2ccco2)c(=O)n(C)c1=O", "activity change, negative = inhibition": "-3.1% (inactive)"}, {"compound": "CCOC(=O)C1CCN(C(c2ccc(F)cc2)c2sc3nc(-c4ccco4)nn3c2O)CC1", "note": "(stereo not drawn)", "activity change, negative = inhibition": "-3.38% (inactive)"}, {"compound": "CC(=O)c1cc(C#N)c(SCC(=O)Nc2nccs2)nc1C", "activity change, negative = inhibition": "-3.13% (inactive)"}, {"compound": "O=C1/C(=C\\c2ccc([N+](=O)[O-])cc2)CS(=O)(=O)C/C1=C/c1ccc([N+](=O)[O-])cc1", "Potency": "15.8 µM (active)"}, {"compound": "O=C(CSc1oc(-c2ccccc2)nc1S(=O)(=O)c1ccc(Br)cc1)NC1CCCCC1", "activity change, negative = inhibition": "0.104% (inactive)"}, {"compound": "CCCN1CCN(C(=O)Cn2ncc3ccccc32)CC1", "Potency": "25.1 µM (active)"}, {"compound": "COc1cccc2c1C(=O)c1c(O)c3c(c(O)c1C2=O)CC(O)(C(C)=NNC(=O)c1ccc(Cl)c(Cl)c1)CC3OC1CC(N)C(O)C(C)O1", "note": "(stereo not drawn)", "Potency": "12.6 µM (active)"}, {"compound": "O=C(CSc1nc2nccnc2c(=O)n1CCc1c[nH]c2ccccc12)Nc1ccccc1F", "activity change, negative = inhibition": "-13.3% (inactive)"}, {"compound": "CC(C)(C)C1C/C(=C/c2ccco2)C(=O)/C(=C/c2ccco2)C1", "note": "(stereo not drawn)", "Potency": "28.2 µM (active)"}, {"compound": "O=C(O)/C(=C/c1c(C(=O)O)[nH]c2cc(Cl)cc(Cl)c12)c1ccccc1", "activity change, negative = inhibition": "1.06% [at 57.1 µM] (inactive)"}, {"compound": "Cc1ccc2nc(COc3cccc(NC(=O)Nc4ccc(C)c(Cl)c4)c3)cc(=O)n2c1", "activity change, negative = inhibition": "-18.4% (inactive)"}, {"compound": "CCc1ccccc1NC(=O)Cn1c(=O)n(CC2CCC(C(=O)NCCc3ccccc3)CC2)c(=O)c2ccccc21", "note": "(stereo not drawn)", "activity change, negative = inhibition": "-0.518% (inactive)"}, {"compound": "O=C(COC(=O)c1cc(S(=O)(=O)N2CCOCC2)ccc1Cl)NCCc1ccccc1", "activity change, negative = inhibition": "-21.4% (inactive)"}, {"compound": "CCc1cc2c(cc(C(=O)OC)n2Cc2nc(-c3ccc(C)cc3)oc2C)s1", "activity change, negative = inhibition": "6.26% (inactive)"}, {"compound": "COc1ccc(C(=O)Nc2nc(-c3ccc(OC)cc3)c(-c3ccc([N+](=O)[O-])cc3)s2)cc1", "Potency": "79.4 µM (active)"}, {"compound": "Cc1cccc(CC(=O)N2CC(=O)Nc3ccc(F)cc3C2c2ccccc2)c1", "note": "(stereo not drawn)", "activity change, negative = inhibition": "-24% (inactive)"}, {"compound": "N#Cc1ccc(-c2cccs2)nc1SCc1ccc(Br)cc1", "activity change, negative = inhibition": "-21.6% (inactive)"}, {"compound": "Cc1ccc(-c2cn3c(n2)sc2cc(C(=O)NCc4cccs4)ccc23)c(C)c1", "activity change, negative = inhibition": "-19.4% (inactive)"}]}]}
